Test results from PubChem BioAssay AID1745849 (National Center for Advancing Translational Sciences (NCATS), 2022).
Out of some 2,100 compounds screened, about 320 (15%) were called active. Inconclusive results (about 52%) are left out. Some of the results follow. Values without a mark were called inactive. Calls come from the whole dose curve; as a rule, active = well fitted cell-killing curve with a large enough effect; inconclusive = small, poorly fitted or top-dose-only effect, or effect the other way; inactive = flat fitted curve, though single readings scatter.

experiment: Viability Counterscreen for CMV-Luciferase Assay of Inhibitors of ATXN expression; settings: HEK-293 CMV-luciferase cells viability, protease fluorescence, 24 h; activity change, negative = cytotoxicity: at the top concentration; note: nearly all actives have a fitted effect of over 55% in size
Method in brief: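 Compounds are tested in a dilution series on HEK-293 cells carrying the CMV-driven luciferase. After a 24 hr incubation, a protease substrate (25 uM final, 30 min) gives the viability fluorescence, and SteadyGlo gives the reporter luminescence.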
% is set by controls: 0 for no effect and ±100 for the full control effect; potency is the fitted concentration of half-maximal effect.

| Compound | activity change, negative = cytotoxicity | Potency |
| --- | --- | --- |
| COc1ccc(O)c(/C=N/NC(=O)c2ccc(OCc3cccc(Br)c3)cc2)c1 | -22.1% |  |
| CCN(CC)c1ccc(C(=O)N/N=C/c2ccccc2OC(F)F)cc1 | -26.8% |  |
| Cc1ccc2nc(N(CCCN(C)C)C(=O)c3ccc(S(=O)(=O)N4CCCCCC4)cc3)sc2c1 | -18.4% |  |
| c1ccc(Cn2c(-c3ccccc3)c[n+]3c2SCCC3)cc1 | 6.56% [at 57.5 µM] |  |
| COc1cccc(/C=N/n2c(N)c(S(=O)(=O)c3cccs3)c3nc4ccccc4nc32)c1OC |  | 14.1 µM (active) |
| O=C(c1ccc(Cl)s1)N1CCN(c2nc3ccccc3s2)CC1 | 8.44% |  |
| COc1ccc2nc(C)c3c(c2c1)OC(C(C)(Cl)Br)C3 (configuration not stated) | -24.3% |  |
| COc1ccc2c(Cl)c(C(=O)NN)sc2c1 | 3.31% |  |
| COc1ccc(C(=O)NNC(=S)NC(=O)C(C)(C)C)cc1 |  | 25.1 µM (active) |
| Cc1cc(C(=O)CN2C(=O)c3ccccc3S2(=O)=O)c(C)n1C(C)C | 10.8% |  |
| CC(C)COc1cccc(C(=O)N(CC(=O)Nc2ccccc2C(F)(F)F)Cc2ccco2)c1 | -29% |  |
| O=C(c1ccco1)N(CCCN1CCOCC1)c1nc(-c2ccc(Cl)cc2)cs1 | 6.96% |  |
| Cc1cccc(/C=C/C(=O)c2ccc([N+](=O)[O-])o2)c1 |  | 3.16 µM (active) |
| Cc1n(Cc2ccccc2)c2ccccc2[n+]1Cc1ccccc1 | -7.47% |  |
| Cc1cc(Oc2ccc(Cl)cc2)nc(-c2ccccn2)n1 | 9.12% [at 57.5 µM] |  |
| COc1ccccc1C(=O)NNC(=O)c1nn(Cc2ccccc2)c(=O)c2ccccc12 |  | 22.4 µM (active) |
| Cc1ccc(C)c(OCCCC(=O)Nc2nccs2)c1 | -27.1% [at 57.5 µM] |  |
| Cc1ccc(/C=C2/SC(=S)N(CCCC(=O)Nc3cc([N+](=O)[O-])ccc3O)C2=O)cc1 |  | 25.1 µM (active) |
| COc1ccc(-c2csc3ncnc(Sc4nnnn4C)c23)cc1 | -27.4% |  |
| Cc1cccc(CN2C(=O)/C(=C\c3ccc(C(=O)NCCN4CCOCC4)cc3)Sc3ccccc32)c1 | -13.8% [at 57.5 µM] |  |
| Oc1ccc(Cl)c2cccnc12 | 25% [at 57.5 µM] |  |
| CCOC(=O)/C=C/C(=O)Nc1ccc(Oc2ccccc2)cc1 | -13.1% |  |
| O=[N+]([O-])c1ccc(NC(c2ccccc2)c2ccc3cccnc3c2O)cc1 (configuration not stated) |  | 11.2 µM (active) |
| CCCCNCCCOc1cccc(Cl)c1Cl | -25.7% [at 57.5 µM] |  |
| O=C(Nc1ccc(NC(=O)c2cccs2)cc1)c1ccc2c(c1)OCO2 | -1.89% |  |
| COc1cc(Br)cc(/C=N/NC(=O)Cc2ccc(C(F)(F)F)cc2[N+](=O)[O-])c1O | -26.5% [at 57.5 µM] |  |

| Compound | activity change, negative = cytotoxicity | Potency |
| --- | --- | --- |
| OC(CNCCc1ccccc1)COc1ccc(OCC(O)CNCCc2ccccc2)cc1 (configuration not stated) |  | 28.2 µM (active) |
| CC1CCN(Cc2c(C(=O)N/N=C/c3cc(Cl)ccc3O)nnn2-c2nonc2N)CC1 | -22.8% |  |
| O=C(N/N=C(\c1ccccc1)c1ccccn1)c1ccccc1Cl |  | 7.94 µM (active) |
| CCN1CCN(c2ccc(Cl)cc2NC(=O)c2ccc(-n3nc(C)cc3C)cc2)CC1 | -12.5% [at 57.5 µM] |  |
| COC(=O)N/N=C/c1cn(CC(C)COc2ccccc2)c2ccccc12 (configuration not stated) | -15.3% [at 57.5 µM] |  |
| O=C(N/N=C/c1cc(Cl)ccc1O)c1ccccc1Br | 6.59% [at 57.5 µM] |  |
| COc1ccc(NC(=O)N2CCN(c3nc(-c4cccc(OC)c4)cs3)CC2)cc1 | -19.1% |  |
| CC1CC(C)CN(CCCNC(=O)c2cc3c(s2)-c2ccccc2OC3)C1 (configuration not stated) | -13.8% |  |
| COc1ccc2c(-c3ccc(S(N)(=O)=O)cc3)c(-c3ccc(S(C)(=O)=O)cc3)sc2c1 | -21.7% [at 57.5 µM] |  |
| CC(=O)NC(c1cccc([N+](=O)[O-])c1)c1ccc2cccnc2c1O (configuration not stated) |  | 1.58 µM (active) |
| COc1cccc(-c2nn(C)c3sc(C(=O)NCCCN(C)Cc4ccccc4)cc23)c1 | -27.4% [at 57.5 µM] |  |
| CN(CCc1ccccc1)c1cc2c(c3c1ccn3C)C1CCC2O1 (configuration not stated) | 6.97% [at 57.5 µM] |  |
| O=c1c2ccccc2sc2c(CO)ccc(NCCN3CCCCC3)c12 |  | 25.1 µM (active) |
| O=C(CN1c2cccc3cccc(c23)S1(=O)=O)NCc1ccc(Cl)cc1 | 1.66% |  |
| Cc1ccc(OCC(O)Cn2c(=N)n(CCN3CCCCC3)c3ccccc32)cc1 (configuration not stated) | -17.3% [at 57.5 µM] |  |
| OC(c1ccc(Cl)cc1)c1ncc(-c2cccc(C(F)(F)F)c2)[nH]1 (configuration not stated) | 6.35% |  |
| COc1cccc(NC(=O)CSc2nc3ncc(Br)cc3[nH]2)c1 | 5.16% |  |
| Cc1cc(N2CCN(C)CC2)ccc1NC(=O)c1ccc(-c2ccc(Cl)cc2)o1 | -20.4% [at 57.5 µM] |  |
| Nc1ccn(C2OC(COP(=O)(O)O)C(O)C2O)c(=O)n1 (configuration not stated) | -18.6% [at 57.5 µM] |  |
| Cc1ccc(Sc2nnc(Cc3ccccc3)c3ccccc23)cc1 | -19.3% [at 57.5 µM] |  |
| O=C(Nc1ccc(Br)cc1)c1cccc(OC(=S)N2CCOCC2)c1 | 12.8% |  |
| O=C(NC(Nc1nc2ccc([N+](=O)[O-])cc2s1)(C(F)(F)F)C(F)(F)F)c1ccccc1 |  | 0.562 µM (active) |
| COc1ccc(N2CCN(c3ccnc4cc(Cl)ccc34)CC2)cc1 | 1.26% |  |
| Cc1nc(N=C(N)N)nc2c(C)cccc12 |  | 8.91 µM (active) |
| CC(C)(C)OC(=O)N1CCC(c2c(C(=O)NCC3CCN(C4CCCC4)C3)cnn2-c2cccc(Cl)c2)CC1 (configuration not stated) | -29.1% |  |
| Nc1ccn([C@@H]2O[C@H](CO)[C@@H](O)[C@@H]2O)c(=O)n1 | -22.1% |  |
